Compounds with a hit are over-represented: about 4.8% of the library has one in this group of screens.
DAX1 inh-1: DAX1 (NR0B1) inhibitors, primary screen, cell-based, HEK293, Gal4-DAX1, luciferase luminescence | inhibition, % at 6.75 µM | AID 504766, 2011 | hit rate 0.99% among 340,000 | HEK293 Gal4-DAX1 luciferase reporter | Nuclear receptor subfamily 0 group B member 1 (Homo sapiens), P51843;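 active means inhibition above the mean over all tested compounds plus 3 SD, cut at about 4.2% in these data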;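 further: inhibition shows as a rise in luminescence from relieved DAX1 repression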
Target sequence (P51843 207-470 limits assumed): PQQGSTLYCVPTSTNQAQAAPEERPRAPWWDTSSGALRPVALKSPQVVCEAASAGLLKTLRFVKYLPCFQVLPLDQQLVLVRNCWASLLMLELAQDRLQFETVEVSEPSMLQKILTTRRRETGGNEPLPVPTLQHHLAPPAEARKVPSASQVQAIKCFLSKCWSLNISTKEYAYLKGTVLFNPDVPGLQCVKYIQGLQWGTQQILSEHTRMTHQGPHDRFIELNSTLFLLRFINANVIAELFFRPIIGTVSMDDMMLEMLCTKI
hcDAF12 agonist: H. contortus DAF-12 nuclear receptor activators, primary screen, cell-based, luminescence, HEK293, lit1-tk-luc reporter; AID 652067, 2013; hit rate 1.4% among 370,000; activation, % at 6.8 µM; HEK293 hcDAF-12 lit1-tk-luc reporter; 0% DMSO, 100% Δ7-dafachronic acid;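 active means activation above the mean of all tested compounds plus 3 SD, cut at about 5.5% in these data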
hgDAF12 agonist: H. glycines DAF-12 receptor agonists, primary screen, cell-based, luminescence, HEK293, GAL4 fusion, UAS-luciferase; HEK293 GAL4-hgDAF12 UAS-luciferase reporter, agonist luminescence; normalized to butyrate control; activation, % at 6.8 µM; hit rate 1.8% among 370,000;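 active means activation above a cutoff set at the mean of all screened compounds plus 3 SD, cut at about 10% in these data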
ssDAF12 agonist: S. stercoralis DAF-12 nuclear receptor activators, primary screen, cell-based, luminescence, HEK293, GRIP1 co-expression, lit1-tk-luc. AID 652126, 2013. hit rate 1% among 370,000. HEK293 ssDAF-12/GRIP1 lit1-tk-luc reporter; % of 3 µM dafachronic acid response. Nuclear hormone receptor DAF-12 (Strongyloides stercoralis). activation, % at 6.8 µM;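 active means activation above the mean over all tested compounds plus 3 SD, cut at about 0.9% in these data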
SMARCA2 activ: SMARCA2 (BRM) function activators, primary screen, cell-based, luminescence, high throughput; MG213 cells, MMTV-luciferase reporter, dexamethasone, overnight; activation, % at 9.1 µM; hit rate 1% among 370,000; in the data active means activation above about 7.8%
DAX1 inh-2: DAX1 (NR0B1) inhibitors on StAR promoter, primary screen, cell-based, luminescence, SF-1 (NR5A1), full-length DAX-1; AID 652010, 2013; hit rate 1.1% among 370,000; HEK293T StAR-luciferase reporter, SF-1/DAX-1 repression relief; inhibition, % at 6.8 µM;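 active means inhibition above the mean over all tested compounds plus 3 SD, cut at about 3.6% in these data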;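 further: higher inhibition means more luminescence from relief of DAX-1 repression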
DAX1 conf: DAX1 (NR0B1) inhibitors relieving SF-1 repression, confirmation, cell-based, luminescence, HEK293T, full-length DAX-1, SF-1 activated StAR promoter; shares compounds with DAX1 inh-2; HEK293T StAR-promoter luciferase reporter, SF-1/DAX-1 repression; inhibition, % at 6.8 µM; hit rate 87% among 2,400; AID 652134, 2013;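 active means inhibition above the average of every tested compound plus 3 SD, cut at about 3.8% in these data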
SF1 mutant ctr: StAR reporter signal changes without DAX1, counter-screen for DAX1 inhibitor project, cell-based, luminescence, AF-2 mutant SF-1, transactivation. HEK293 StAR-luciferase, SF-1 AF2 mutant. inhibition, % at 6.8 µM. shares compounds with DAX1 inh-2. hit rate 78% among 2,400. AID 652136, 2013;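 active means inhibition above the mean of all tested compounds plus 3 SD, cut at about 3% in these data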
LXR ag: LXR agonists, Gal4 luciferase reporter, confirmation, counter-screen for hcDAF-12 agonist project, cell-based, luminescence, HEK293, H. contortus campaign; shares compounds with hcDAF12 agonist; activation, % at 6.8 µM; 3,400 tested, under 10 active; HEK293 Gal4-LXR tk-luc reporter, 24 h; normalized: DMSO 0%, positive control 100%;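 active means mean percent activation of the reporter above a cutoff set as the average over tested compounds plus their standard deviation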
hcDAF12 ag: H. contortus DAF-12 receptor agonists, confirmation, cell-based, luminescence, HEK293, lit1-tk-luc, triplicate. HEK293 hcDAF-12 lit1-tk-luc reporter; % of Δ7-dafachronic acid response. shares compounds with hcDAF12 agonist. hit rate 61% among 3,400. activation, % at 6.8 µM;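 active means mean activation across triplicate tests above the threshold derived from the earlier primary screen, cut at about 5.5% in these data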
hgDAF12 ag: H. glycines DAF-12 receptor agonists, confirmation, cell-based, luminescence, HEK293, GAL4-LBD fusion | hit rate 80% among 3,300 | shares compounds with hgDAF12 agonist | AID 743050, 2013 | HEK293 GAL4-hgDAF12 luciferase reporter, agonist mode; percent of butyrate response | activation, % at 6.8 µM;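 active means mean activation over triplicate wells above the hit cutoff derived from the earlier primary screen, cut at about 11% in these data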
LXR ag 2: LXR agonists, Gal4 luciferase reporter, confirmation, counter-screen for hgDAF-12 agonist project, cell-based, luminescence, HEK293, H. glycines campaign | shares compounds with hgDAF12 agonist | 24 h | activation, % at 6.8 µM | 3,300 tested, under 10 active | AID 743051, 2013;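 active means mean activation of the triplicate above a set limit carried over from the primary screen, none filed active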
Large screens that a line does not name were inactive (follow-up assays come after a bar, where shown).

CCCn1cnc2cc(NC(=O)c3ccco3)ccc21	hcDAF12 agonist 6.6, hgDAF12 agonist 14.6, ssDAF12 agonist 1.2, DAX1 inh-2 5.5 | DAX1 conf inactive | SF1 mutant ctr 3.8 | LXR ag inactive | hcDAF12 ag inactive | hgDAF12 ag inactive | LXR ag 2 inactive
CCc1cc(C(=O)O)c(NC(=O)/C=C/c2ccc(OC)c(OC)c2)s1	none
O=C(CSc1c[nH]c2ccccc12)NC1CCCC1	none
CCC1C(=O)N=C(SCC(=O)Nc2ccc(Br)cn2)NC1=O (configuration not stated)	none
Cc1cccc(N2C(=O)C=CC2=O)c1	none
COC(=O)c1sccc1NC(=O)c1ccc(C)o1	none
O=C(CNC(=O)c1cccs1)Nc1ccc2c(c1)OCCO2	hgDAF12 agonist 17, DAX1 inh-2 12 | DAX1 conf 8.0 | SF1 mutant ctr 4.0 | hgDAF12 ag 16 | LXR ag 2 inactive
CCOc1cc(C(=O)NCC(C)CN(C)C)cc(OCC)c1OCC (configuration not stated)	none
Cc1nc2sc(-c3ccccc3)cc2c(=O)[nH]1	hcDAF12 agonist 7.4, hgDAF12 agonist 21, DAX1 inh-2 6.1 | DAX1 conf 12 | SF1 mutant ctr 6.7 | LXR ag inactive | hcDAF12 ag 5.8 | hgDAF12 ag 12 | LXR ag 2 inactive
O=C(Nc1ccc(SC(F)(F)F)cc1)c1ccccn1	hcDAF12 agonist 8.4, hgDAF12 agonist 22, ssDAF12 agonist 1.1, DAX1 inh-2 6.1 | DAX1 conf 15 | SF1 mutant ctr inactive | LXR ag inactive | hcDAF12 ag 11 | hgDAF12 ag 20 | LXR ag 2 inactive
COc1ccc2c(=O)c(-c3ccccc3)coc2c1	hcDAF12 agonist 6.8, hgDAF12 agonist 21, DAX1 inh-2 6.2 | DAX1 conf 12 | SF1 mutant ctr 8.2 | LXR ag inactive | hcDAF12 ag inactive | hgDAF12 ag 17 | LXR ag 2 inactive

Screening data: PubChem, The Scripps Research Institute Molecular Screening Center
